From PubChem BioAssay AID720650 (Broad Institute, 2013) come the findings set out here.

The structures appear in SMILES notation. Unmarked numbers belong to inactive results. Active and inactive are the calls of the source. No rule for the calls is given here.

The nature of the assay: Biochemical counterscreen for C difficile toxins, absence of UDPG, inhibitor dose response (AID 720650). The conditions noted are these: series mostly up to 19.5 µM.
With `COc1ccc(CNCCc2ccc3c(c2)OCO3)cc1Br`, the AC50 entry is “inactive”.
As to `CCN(C(=O)CN1C(=O)NC2(CCC(C)CC2)C1=O)C1CCCCC1` (centres undefined), the AC50 entry was “inactive”.
Consider `CC[C@H](C)[C@H]1CNC(=S)N1CC1CCN(CCCC2CCCC2)CC1`, for which the AC50 result was “inactive”.
For `CCc1ccc(NC(=O)C2=CC(c3ccc(OC)cc3)=NS(=O)(=O)N2C)cc1` the value was “inactive”.
As to `CN(C)CCNc1cccc2sc3ccc(O)cc3c(=O)c12`, the AC50 was 4.36 µM (active).
In the case of `CCNC(=O)C[C@H]1CC[C@@H]2[C@@H](COc3ccc(NC(C)=O)cc3C(=O)N2C)O1`, the AC50 result is “inactive”.
As for `C/C(=N\Nc1cc(N2CCOCC2)ncn1)c1ccc(O)cc1`, the entry is “inactive”; as for `C/C(=N\NC(=O)c1ccccc1O)c1cccc(NC(=O)c2ccccc2)c1`, “inactive”.
Regarding `O=C(O)C1CCC(CN(Cc2cccc(Br)c2)C(=S)Nc2ccccc2F)CC1` (centres undefined), the AC50 entry is “inactive”.
For the molecule `CC(=O)Nc1ccc(NC(=O)CN2CCN(c3ccccn3)CC2)cc1`, the AC50 entry is “inactive”.
On to `O=C(CNS(=O)(=O)c1ccc([N+](=O)[O-])cc1)N/N=C\c1ccc(O)cc1`, for which the half-maximal activity concentration (AC50) is 13.2 µM (active).
Regarding `CNC(=O)C1CCN(S(=O)(=O)c2c(C)noc2/C=C/c2ccc(C)cc2)CC1`, the AC50 entry is “inactive”.
Take `COc1ccc(-c2ccc3c(c2)[C@@H]2[C@@H](CCN2C(=O)C2CC2)[C@H](CO)N3C)cc1`: the AC50 was 14.8 µM (active).
For `Nc1ncc(S(=O)(=O)c2ccc([N+](=O)[O-])cc2)s1`, the AC50 entry is “inactive”.
Take `CCCCCCCN1C(N(C)C)=NC[C@@H]1Cc1ccccc1`: the AC50 entry is “inactive”.
For `Cc1ccc(-c2nc3ccc([N+](=O)[O-])cc3[nH]2)cc1` the value was 7.38 µM (active).
Turning to `CC(C)OC(=O)C(=O)NNc1ccccc1`, the AC50 was 1.35 µM (active).
For `Cc1cc(C=C2C(=O)c3ccccc3C2=O)c(C)n1-c1ccc(C(=O)O)cc1` the value was 12 µM (active).
As for `O=C(O)c1ccc(-c2nnc(-c3ccccc3)o2)cc1`, the entry is “inactive”; as for `O=C(NNc1ccc(-c2csnn2)cc1)c1ccccc1C(F)(F)F`, 0.432 µM (active).
As for `N/C(=N\N=C\c1ccc(O)cc1)c1nonc1N`, the figure is 5.49 µM (active); as for `COc1cc2nncc(SC)c2cc1OC`, “inactive”; as for `Nc1nc(Nc2ccccc2)n[nH]1`, over 39 µM.
On to `Cn1ncc(Cl)c1C(=O)N/N=C/c1cccc(OC2CSC2)c1`, for which the AC50 is over 39 µM.
For the molecule `O=C(O)c1ccccc1NC(=O)N1C[C@H]2C[C@@H](C1)c1cccc(=O)n1C2`, the AC50 entry was “inactive”.
In the case of `CC12CCC3C(=CCc4cc(O)ccc43)C1CC(=NO)C2O` (centres undefined), the AC50 is 19.4 µM (active).
As for `Nc1ncnc2[nH]c(=S)[nH]c12`, the AC50 was over 39 µM.
With `CCC(C)NC(=O)CSc1nc2cc(S(=O)(=O)N3CCOCC3)ccc2n1CC` (centres undefined), the AC50 result was “inactive”.
As for `CCOc1ccc(NC(=O)c2ccc(CC)s2)c([N+](=O)[O-])c1`, the entry is “inactive”; as for `CS(=O)(=O)Nc1cccc(C2=NN(C(=O)c3ccccc3)C(c3cccs3)C2)c1` (centres undefined), “inactive”.
For `CCOC(=O)N1CCN(C(=S)NC(=O)c2ccc(F)c(F)c2)CC1` the value was “inactive”.
For `O=[N+]([O-])c1c(Nc2ccccc2O)ccc2nonc12` the value was over 39 µM; for `O=c1oc(-c2ccc(Br)cc2)nc2ccccc12`, “inactive”.
`CN(C)c1ccc(NC(=O)/C=C/c2c(Cl)cccc2Cl)cc1`: the AC50 result is “inactive”.
As for `CCn1cc(C(=O)O)c(=O)c2cc(F)c(N3CCN(C(=S)NC(=O)c4ccccc4Br)CC3)cc21`, the entry is “inactive”; as for `COCC(=O)N1CC[C@@H]2[C@H]1c1cc(-c3ccc(OC)cc3)ccc1N(C)[C@H]2CO`, 10.2 µM (active); as for `CCn1c(SCC(=O)OC)nnc1-c1ccccc1`, “inactive”.
As for `O=S(=O)(Cc1cccc(F)c1)c1c[nH]c2ccccc12`, the figure is over 39 µM; as for `Oc1ccc(-c2nccs2)cc1`, 10.2 µM (active).
